# Records with an inconclusive call do not appear. Values without a mark were called inactive. Active and inactive are the calls of the source. Calls follow the shape of the dose curve; as a rule, active = well fitted curve in the direction sought with a large enough effect in the signal ratio in the repeat runs (not every such curve was filed as active); inconclusive = weak or mixed curves, or effect the other way; inactive = no such curve, though single readings can be large or run the other way; the % refers to the signal ratio.
# Target: Estrogen receptor (Homo sapiens) (UniProt P03372)
# Sequence (P03372 whole entry, looked up): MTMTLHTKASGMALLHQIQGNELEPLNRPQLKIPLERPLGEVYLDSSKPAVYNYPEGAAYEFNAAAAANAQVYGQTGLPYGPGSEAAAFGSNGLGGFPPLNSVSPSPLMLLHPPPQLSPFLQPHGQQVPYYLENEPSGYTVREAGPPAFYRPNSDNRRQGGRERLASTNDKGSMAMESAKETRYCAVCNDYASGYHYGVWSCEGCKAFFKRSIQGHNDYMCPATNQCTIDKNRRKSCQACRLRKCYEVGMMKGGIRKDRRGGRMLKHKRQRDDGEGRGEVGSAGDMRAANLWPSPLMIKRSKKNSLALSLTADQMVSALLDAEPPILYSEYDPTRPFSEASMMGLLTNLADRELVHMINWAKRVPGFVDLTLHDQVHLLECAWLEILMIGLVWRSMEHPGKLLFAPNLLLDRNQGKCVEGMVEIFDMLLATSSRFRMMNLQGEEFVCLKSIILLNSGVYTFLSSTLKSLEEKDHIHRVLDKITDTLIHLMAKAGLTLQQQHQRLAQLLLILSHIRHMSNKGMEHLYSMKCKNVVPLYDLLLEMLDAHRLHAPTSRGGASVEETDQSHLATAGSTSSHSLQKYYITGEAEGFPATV
# Test: qHTS assay to identify small molecule antagonists of the estrogen receptor alpha (ER-alpha) signaling pathway (AID 743069)
# Conditions: HEK293 ER-alpha-UAS-bla, beta-lactamase ratio, antagonist mode; series mostly up to 69.4 µM; activity, negative = inhibition: at the top concentration
# Text: National Center for Advancing Translational Sciences [NCATS]
# NIH Chemical Genomics Center [NCGC]
# U.S. Environmental Protection Agency [EPA]
# National Institutes of Environmental Health Sciences [NIEHS]
# National Toxicology Program [NTP]
# U.S. Food and Drug Administration [FDA]
# Estrogen receptor (ER), a nuclear hormone receptor, plays an important role in development, metabolic homeostasis and reproduction. Two subtypes of ER, ER-alpha and ER-beta have similar expression patterns with some uniqueness in both types. Endocrine disrupting chemicals (EDCs) and their interactions with steroid hormone receptors like ER causes disruption of normal endocrine function. To identify the compounds that inhibit ER signaling, an ER-alpha-UAS-bla GripTiteTM cell line (Invitrogen, Carlsbad, CA, USA) containing a beta-lactamase reporter gene under the control of an Upstream Activator Sequence (UAS) stably integrated into HEK293 cells was used to screen the Tox21 10K compound library.
# Tox21 Assay Protocol Summary:
# ER-alpha-bla cells were cultured in assay medium containing 2% charcoal stripped FBS overnight in the culture flasks before the assay was performed. The cells were dispensed at 5,000 cells/5 uL of assay medium per well into black wall/clear-bottom 1536-well plates using a Multidrop Combi (ThermoFisher Scientific, Waltham, MA) dispenser. After the assay plates were incubated at a 37C and 5% CO2 for 4 hr, 23 nL of compounds dissolved in DMSO, positive controls or DMSO only was transferred to the assay plate by a Pintool station (Kalypsys, San Diego, CA), followed by addition of 1 uL of 17beta-estradiol in assay medium using a Flying Reagent Dispenser (Aurora Discovery, San Diego, CA). The plates were incubated at 37C and 5% CO2 for 18 hr. Then 1 uL of LiveBLAzerTM B/G FRET substrate was added using a Flying Reagent Dispenser, the plates were incubated at room temperature for 2 hours, and fluorescence intensity was measured by an Envision plate reader (PerkinElmer, Shelton, CT).
# % is scaled to controls: 0 for no effect and ±100 for the full control effect.
Compound,"activity, negative = inhibition",Potency
Cc1coc2c1CCC(C)C2 (stereo not given),10.1% [at 79.1 µM],–
C=C(C)[C@@H]1CC=C(C=O)CC1,10.8%,–
CCS(=O)(=O)C(C)(C)S(=O)(=O)CC,9.88%,–
CCCCOP(=O)(O)OCCCC,12.3%,–
N#CCBr,5.79% [at 79.1 µM],–
CCN(CC)c1nc(C)cc(OP(=S)(OC)OC)n1,-12.7%,–
CCOP(=S)(OCC)Oc1cc(-c2ccccc2)on1,-9.29%,–
Cc1cc(C)nc(Nc2ccccc2)n1,20.2%,–
CCC/C(=N\OCC)C1=C(O)CC(CC(C)SCC)CC1=O (stereo not given),15.8% [at 79.1 µM],–
CC(CC(C#N)(c1ccccc1)c1ccccc1)N(C)C (stereo not given),-23.7%,–
O=C(Oc1ccc(Br)cc1)N1CCN2CCC1CC2,20.5%,–
CCOC(=O)CP(=O)(OCC)OCC,12.6%,–
CCCCP(CCCC)CCCC,15.9%,–
C[C@@H]1CN(C2CCC(C#N)(c3ccc(F)cc3)CC2)CC[C@]1(C(=O)O)c1ccccc1 (stereo not given in full),-0.23% [at 32.6 µM],–
OCCBr,-7.64%,–
OCCSCSCCO,5.43%,–
O=C(O)c1ccc2[nH]cc(CCCCN3CC=C(c4ccccc4)CC3)c2c1,8.11%,–
CC(Cl)(Cl)[N+](=O)[O-],4.93%,–
CC(C)NCC(O)c1ccc(N)c(C#N)c1 (stereo not given),16.5%,–
CCN(CC)C(C)C(=O)c1ccccc1 (stereo not given),6.41%,–

Compound,"activity, negative = inhibition",Potency
N#CC(Cl)(Cl)Cl,-5.91%,–
ClC(Cl)C(Cl)Cl,7.43% [at 79.1 µM],–
OC(Cn1cncn1)(c1ccc(F)cc1)c1ccccc1F (stereo not given),-19.4%,–
CCC1(c2ccccc2)C(=O)N=C(O)NC1=O (stereo not given),-6.84%,–
CCOc1nc(C(Cl)(Cl)Cl)ns1,18.3%,–
C=C(C)CN(CC)c1c([N+](=O)[O-])cc(C(F)(F)F)cc1[N+](=O)[O-],-10.2%,–
CSc1ccc(C(=O)C(C)(C)N2CCOCC2)cc1,-2.46%,–
COc1ncc(F)c2nc(S(=O)(=O)Nc3c(F)cccc3F)nn12,10.9%,–
[O]=[Cd],–,inactive
CNC(=O)Oc1ccc(N(C)C)c(C)c1,11.3%,–
BrCCCCCCBr,6.5%,–
Cc1ncc(CNC(=O)N(CCCl)N=O)c(N)n1,9.8%,–
COc1cc(OC)nc(NC(=O)NS(=O)(=O)c2ncccc2C(=O)N(C)C)n1,40.2%,–
CCCCN(CCCCO)N=O,6.91%,–
Cc1nnc2n1-c1sc(CCC(=O)N3CCOCC3)cc1C(c1ccccc1Cl)=NC2,–,inactive
O=C(NCO)NCO,11.9% [at 79.1 µM],–
CCCSP(=S)(OCC)Oc1ccc(Cl)cc1Cl (stereo not given),13.5%,–
CCOP(=S)(OCC)Oc1nc(Cl)n(C(C)C)n1,14%,–
Nc1cc2c3c(c1)C(c1ccccc1)=N[C@@H](NC(=O)c1cccnc1)C(=O)N3CC2,21.8%,–
CC(=O)[C@H]1CC[C@H]2[C@@H]3CC[C@H]4C[C@H](O)CC[C@]4(C)[C@H]3C(=O)C[C@]12C,14.5%,–
